Assay outcomes from PubChem BioAssay.
This is a sample that favours compounds with a hit; in the whole collection about 9.2% have one here.
SMN2 splice enh – increases expression of the SMN2 splice variant; HEK293 SMN2-luciferase splicing reporter, luminescence, 30-36 h; 210,000 tested, 2.8% active; Potency, µM (doses to about 46.1 µM), for the others: top-dose activity change, positive = activation, hits mostly activators; further: % of control where 0% means no effect; nearly all actives have a fitted effect of over 55% in size
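qHTS luciferase splicing reporter: luminescence rises when SMN2 exon 7 is included in transfected HEK293 cells. Compound exposure lasted 30-36 h at 37C, with 4.5 mM final sodium butyrate as control, followed by a ONE-Glo read.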
ELG1 genotoxic – genotoxicity induction in ELG1-luciferase HEK293T cells. HEK293T ELG1-luciferase reporter, luminescence, 16 h. AID 504466. 330,000 tested, 1.3% active. Potency, µM (highest dose often 46 µM), for inactives: at the highest dose activity change, positive = activation, most hits filed as activators; further: % of control where 0% means no effect; nearly all actives have a fitted effect of over 60% in size
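HEK293T cells expressing luciferase-tagged ELG1 were exposed to compound or DMSO vehicle for 16 hr at 37 °C and 5% CO2. Luciferase activity was then measured with ONE-Glo after 30 min at room temperature.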
Rab9 promoter act – activators of Rab9 promoter; Huh7 Rab9 promoter-luciferase reporter, luminescence, 24 h; Potency, µM (titrated, usually from 9.22 µM), without a hit: at the highest dose activation, negative = inhibition, usual class: activators; 320,000 tested, 2.8% active; AID 485297; further: % of control where 0% means no effect; nearly all actives have a fitted effect of over 60% in size
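Measured in stably transfected Huh7 cells bearing a Rab9 promoter–luciferase construct: 24 h compound treatment at 37 °C, followed by luminescence detection.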
ELG1 DNA repair – ELG1-dependent DNA repair inhibition; HEK293T ELG1-luciferase reporter, luminescence, 16 h; DNA damage induced by 5-fluorouridine; Potency, µM (titrated, usually from 46.1 µM), for the others: top-dose activity change, negative = inhibition, hits mostly inhibitors; 330,000 tested, 2.3% active; further: on the % scale 0 is the no-effect control and ±100 the full control effect; nearly all actives have a fitted effect of over 55% in size
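Quantitative HTS, concentration-response format. 2,000 cells/well co-treated with 5-fluorouridine and compound, 16 hr in 5% CO2 at 37 °C; ONE-Glo luminescence read after 30 min.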
FLuc counter – inhibits or activates purified firefly luciferase, miR-21 counter-screen; Potency, µM (series often up to 57.5 µM), inactives show at the highest dose activity change, negative = inhibition, usual class: inhibitors; purified FLuc, Km substrates, luminescence inhibition; P08659; 360,000 tested, 6.9% active;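 further: plate controls were vehicle for no effect and reference inhibitor for full effect; nearly all actives have a fitted effect of over 55% in size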
Target sequence (P08659 whole entry, looked up): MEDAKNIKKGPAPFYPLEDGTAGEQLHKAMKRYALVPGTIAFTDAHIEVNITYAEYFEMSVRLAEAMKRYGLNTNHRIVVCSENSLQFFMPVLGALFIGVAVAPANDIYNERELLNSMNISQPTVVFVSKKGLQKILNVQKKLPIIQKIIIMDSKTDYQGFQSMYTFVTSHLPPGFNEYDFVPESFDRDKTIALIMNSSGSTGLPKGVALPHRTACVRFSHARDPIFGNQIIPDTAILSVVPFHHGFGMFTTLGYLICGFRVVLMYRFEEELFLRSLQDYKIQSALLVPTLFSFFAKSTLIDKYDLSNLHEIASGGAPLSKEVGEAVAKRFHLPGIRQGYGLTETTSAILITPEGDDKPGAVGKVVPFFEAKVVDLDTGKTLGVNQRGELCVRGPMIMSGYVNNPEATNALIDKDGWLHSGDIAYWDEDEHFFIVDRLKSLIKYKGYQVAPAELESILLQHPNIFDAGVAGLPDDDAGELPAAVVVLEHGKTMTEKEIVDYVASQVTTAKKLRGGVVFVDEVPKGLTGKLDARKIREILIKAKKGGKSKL
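Purified P. pyralis luciferase (10nM final) with 10uM D-luciferin and 10uM ATP (Km levels) in 50mM Tris acetate pH 7.5, 10mM Mg acetate, 0.01% Tween-20, 0.05% BSA; qHTS 6-point titration, ~60 µM downward; luminescence read.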
NPC1 promoter act – activates the NPC1 promoter; Huh7 NPC1 promoter luciferase reporter, 24 h; Potency, µM (titrated, usually from 9.22 µM), for the others: at the highest dose activation, most hits filed as activators; 320,000 tested, 2.4% active; further: % of control where 0% means no effect; nearly all actives have a fitted effect of over 60% in size
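NPC1 promoter–luciferase Huh7 cells; 24 h compound; luminescence.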
* hit, by the source's call; ? = inconclusive; . = not tested or not shown; [ ] = another dose, or the depositor's remark. The call rests on the fitted dose curve; in most records, active means well fitted curve in the direction sought with a large enough effect; inconclusive means small, poorly fitted or top-dose-only effect, or another doubt; inactive means no such curve, though single readings can be large; an effect the other way counts as inactive or inconclusive. Potency means the concentration at half of the fitted maximal effect.

SMILES	SMN2 splice enh	ELG1 genotoxic	Rab9 promoter act	ELG1 DNA repair	FLuc counter	NPC1 promoter act
Oc1c(C=NCc2ccncc2)sc2ccccc12	?	?	1.7%	-4.1%	?	13.4%
Cc1ccc(CNC(=O)C2CCCN(S(=O)(=O)c3cccc4nsnc34)C2)cc1 (stereo not given)	9.3%	.	.	.	-0.3%	.
Cc1cccc(CC(C)NC(=O)c2cc(COc3ccc(C)c(C)c3)on2)n1 (stereo not given)	.	18.2%	?	?	21.3µM*	?
CC(C)c1ccc(NC(=O)c2ccc(Br)o2)cc1	2.51µM*	?	0.631µM*	?	2.13µM*	0.891µM*
Cc1cccc(N2CCN(C(=O)COc3ccc4c(c3)CCC4)CC2)c1C	.	-1.2%	-2.9%	?	-0.3%	-1.3%
CC[C@H](C(=O)c1cccs1)C(O)(C(F)(F)F)C(F)(F)F	-1.8%[9.22 µM]	.	.	.	.	.
O=C(O)c1ccccc1NS(=O)(=O)c1cccc(-n2sc3ccccc3c2=O)c1	.	-8.4%	-0.4%	15.2%	10.7µM*	1.4%
COc1ccc(Oc2nnc(C)c3ccccc23)cc1	?	?	3.98µM*	?	12µM*	2.51µM*
O=C(CSc1cccc2cccc(Cl)c12)NCc1cccs1	-8.1%	0.5%	1.2%	-4.2%	-9.9%	-3.3%
Cc1cccc(CS(=O)(=O)Cc2ccc(C(=O)NCc3ccc(F)cc3)o2)c1	.	.	.	.	-6.5%	.
Cn1c(=O)cc(OCCCC(=O)NC2CCCC2)c2ccccc21	15.8µM*	?	-2.4%	?	0.7%	-2.7%
CC(=O)N(C)c1ccc(OCC(O)Cn2c(C)nc3ccccc32)cc1 (stereo not given)	-57.1%	-7.3%	-16.3%	9.2µM*	2.0%	-15.0%
COC(=O)c1ccc(NC(=O)c2cc(=O)c3ccc(C)cc3o2)cc1	1.0%	.	.	.	-4.7%	.
COc1ccc(N2CCN(C(=O)CCCSc3nc4ccccc4[nH]3)CC2)cc1	-67.1%	-14.6%	-2.1%	23.1µM*	2.7%	-1.0%
CCN(CC)CCCCn1c(-c2ccccc2)nc2c(N(CCOC)CCOC)nc(C)nc21	-7.9%	.	.	.	.	.
COc1cc([C@@H]2Nc3c(F)cccc3[C@@H]3C=CC[C@@H]32)cc(Br)c1OC	-5.0%	.	.	.	6.0%	.
CC(C)C(=O)NC(=S)Nc1ccc(S(=O)(=O)NC2CCCCC2)cc1	.	-6.8%	-9.5%	11.6µM*	-3.6%	-4.3%
O=C(O)[C@@H]1CSC2c3ccccc3C(=O)N21 (stereo not given in full)	.	-0.4%	-15.2%	7.0%	-1.8%	1.0%
CC(C)(C)C(=O)/C=C(N)/C=C/c1ccccc1	14.1%	?	7.0%	?	12µM*	?
N/C(=N\OC(=O)C1CCCCC1)c1cccc([N+](=O)[O-])c1	9.5%	?	23.8%	?	10.7µM*	11.1%
COc1cc2c(cc1OC)-c1cc(OCc3ccccc3Cl)nc(=O)n1CC2	?	-6.0%	?	16.4µM*	?	-4.5%
O=C(Cc1ccccc1)Nc1ccc(NC(=O)c2cccs2)cc1Cl	.	9.4%	-4.4%	0.1%	0.6%	-1.4%
C/C(=N\NC(=O)c1ccc(O)cc1)c1ccc(N2CCOCC2)cc1	.	3.6%	4.5%	20.8%	?	9.2%
COc1ccc(-c2c(=O)n(OCc3ccccn3)c3ccccc3[n+]2[O-])cc1OC	-28.5%	-5.1%	-4.9%	13µM*	0.3%	-0.8%
O=C(N/N=C/c1cc(O)ccc1[N+](=O)[O-])c1ccc2c(c1)OCCO2	.	?	2µM*	?	0.601µM*	?
COc1ccc(CNCc2c(C(=O)O)c(C)n(Cc3ccccc3C)c2C)cc1OC	21.9%	.	.	.	-0.9%	.
